Results published in PubChem BioAssay AID1956 (SRMLSC, 2009).
Where “and” joins values, the source holds several entries; their conditions need not be identical. Equal values may be shown once. Screen size: about 220,000 compounds; about 10 (0.005%) were called active. No stated cut-off is given here; in the data, active means maximum fold increase above about 1.5; inconclusive means no clear call, values can overlap the other calls; inactive means below that; tested in PC3 cells. The list is a sample of the results.

Experiment: compounds boosting herpes simplex virus growth – fold increase, host cell viability (AID 1956)
Conditions: HSV replication augmentation in cells; fold increase: measured here: primary screen fold increase 10 uM, at 10 µM, stronger effect = higher value; maximum fold increase: at 0.098 µM, stronger effect = higher value; viability: measured here: host cell viability series, at 25 µM, stronger effect = lower value

Compound | fold increase | outcome
Cc1ccc(-c2csc(NCCc3nc4cc(Cl)c(Cl)cc4n3CCOCCO)n2)cc1 | 0.88 | inactive
CN(C)S(=O)(=O)c1ccc(NC(=O)COC(=O)Cn2[nH]c(=O)c3ccccc3c2=O)cc1 | 0.93 | inactive
Nc1nc(Nc2ccccc2)nc(NCCO)c1[N+](=O)[O-] | 0.82 | inactive
C=CCSc1nnc2c(n1)-c1cccc3cccc-2c13 | 0.7 | inactive
O=C1N[C@H](Cc2ccccc2)C(=O)N[C@H]1Cc1cn(S(=O)(=O)c2ccccc2)c2ccccc12 | 0.74 | inactive
O=C(COc1ccccc1[N+](=O)[O-])N/N=C/c1ccc[nH]1 | 1 | inactive
Cc1ccc(N2C(=O)CC(Nc3cccc4ccccc34)C2=O)cc1 (configuration not stated) | 0.96 | inactive
CC(=O)NC(=S)Nc1ccc(NC(=O)c2cccnc2)cc1 | 0.97 | inactive
COc1ccc(/C=N/n2nnnc2N)cc1OC | 0.91 | inactive
Cc1ccc(/C=N/NC(=S)NC2CCCCC2)o1 | 0.99 | inactive
O=C(O)C1CCN(C(=O)c2cc(F)cc3c2OCOC3)CC1 | 1.05 | inactive
C[C@H]1CC[C@]2(O[C@@H](CCO)C[C@@H](O)[C@@H]2O)O1 | 0.79 | inactive
O=C(O)CCCCCCCCCC[n+]1ccccc1 | 0.88 | inactive
COc1ccc2c(c1)CCNC2Cc1ccc(OC)c(O)c1 (configuration not stated) | 0.84 | inactive
O=C1c2ccccc2S(=O)(=O)c2cc(N3CCN(c4ccccn4)CC3)ccc21 | 0.92 | inactive
CCOC(=O)c1ccc(NC(=O)c2c(N)n(C)c(=O)[nH]c2=O)cc1 | 0.86 | inactive
COC(=O)c1cc(NC(=O)c2cc(C(C)(C)C)nn2Cc2cccc(C)c2)ccc1N1CCOCC1 | 0.93 | inactive
COc1ccc(-c2csc(NC3OC(=O)c4ccccc43)n2)cc1 (configuration not stated) | 0.65 | inactive
O=C(O)Cc1csc(-c2cccc(Oc3ccccc3)c2)n1 | 1.01 and 0.89 | inactive
Cc1ccc(CNC(=O)c2ccc3c(c2)S(=O)(=O)c2ccccc2C3=O)cc1 | 0.82 | inactive
O=C(Cc1ccccc1)Nc1c(Cl)ccc2nsnc12 | 1.01 | inactive
COc1ccc(Cl)cc1CSc1ncn[nH]1 | 0.97 | inactive
Cc1c(NC(=O)C(=O)N/N=C/c2cccs2)c(=O)n(-c2ccccc2)n1C | 0.92 | inactive

Compound | fold increase | outcome
O=C(NC1CC1)C1=C[C@H](c2coc3ccccc3c2=O)C[C@H](OCCCCO)O1 | 0.73 | inactive
CC(C)Cc1ccc(C(C)C(=N)N)cc1 (configuration not stated) | 0.92 | inactive
CC(C)(C)n1nc(Cc2cccc3ccccc23)c(C#N)c1N | 0.79 | inactive
Oc1ccc(-c2nnc(Nc3ccccc3)c3ccccc23)cc1 | 0.8 | inactive
CC1(C)CC(N2CCN(C(c3ccccc3)c3ccccc3)CC2)=CC(=[N+]2CCCCC2)C1 | 0.65 | inactive
C#CCOCCOCCOCCNc1nc(N2CCN(C(=O)C([C@@H](C)CC)n3cc(C(N)COC(=O)C(F)(F)F)nn3)CC2)nc(N2CCN(C(=O)[C@H](Cc3ccc(O)cc3)n3cc(C(N)[C@H](C)CC)nn3)CC2)n1 (some centres not stated) | 0.87 | inactive
C#CCNC(=O)[C@H](Cc1ccc(C(=O)c2ccccc2)cc1)NC(=O)OC(C)(C)C | 0.7 | inactive
COc1ccccc1-n1cn[nH]c1=S | 0.88 | inactive
O=C(O)CCn1c(O)c(C=C2N=c3ccccc3=N2)sc1=S | 1.18 | inactive
Cc1nc(Cl)c(C#N)c2c1CCCC2 | 0.96 | inactive
O=c1[nH]snc1-c1c(Cl)cccc1Cl | 0.9 | inactive
C[C@@H](NC(=O)OC(C)(C)C)c1nnc(S(=O)(=O)Cc2ccccc2)o1 | 0.98 | inactive
OCC[C@H]1C[C@H](O)[C@@H](O)[C@]2(CCCCO2)O1 | 0.79 | inactive
CCCCCCCCCCCCN1[C@@H](CC(C)=O)c2cc(F)cc(F)c2S1(=O)=O | 0.93 | inactive
COc1ccc(CN2[C@@H](CC(=O)O)c3cc(F)ccc3S2(=O)=O)cc1 | 0.82 | inactive
C=CCC(Nc1ccccc1)c1cccc(OC)c1OC (configuration not stated) | 0.99 | inactive
COc1ccc(CNC(=O)C2(CC3CC(c4ccccc4)=NO3)CCN(C(=O)c3cccc(O)c3)CC2)cc1 (configuration not stated) | 0.88 | inactive
CC1CCN(Cc2nc(-c3ccc(Cl)cc3)no2)CC1 | 0.99 | inactive
NC(=O)NC(=O)CSc1nc2cc([N+](=O)[O-])ccc2n1-c1cccc(C(F)(F)F)c1 | 0.9 | inactive
COc1ccc(N2C(=O)C3C(C2=O)C(C(=O)c2ccccc2)N2CCCC32)cc1 (configuration not stated) | 1.02 | inactive
Cc1ccccc1NC(=O)Nc1ccccc1N1CCCCC1 | 0.85 | inactive
CCCC[C@@H]1CN=C(N)N1CCc1cccc(F)c1 | 0.84 | inactive
C/C=C(/C)C(=O)O[C@@H]1c2cc3c(c4c2[C@@]2(CO4)C(=O)C(OC)=C(OC)C=C2C[C@@H](C)[C@H]1C)OCO3 | 0.75 | inactive

Compound | fold increase | outcome
CC1Cc2ccccc2N1CC(=O)Nc1ccc(S(N)(=O)=O)cc1 (configuration not stated) | 1.03 | inactive
O=C(Nc1nnc(COc2ccccc2)s1)Nc1ccccc1F | 0.9 | inactive
COc1ccc(COCCN2CCN(S(=O)(=O)c3ccccc3)CCC2=O)cc1 | 0.895 | inactive
N/C(=N\OC(=O)CCn1cccc(C(F)(F)F)c1=O)c1ccc(OC(F)(F)F)cc1 | 0.99 | inactive
C=CC(COCc1ccccc1)N(Cc1ccccc1)S(=O)(=O)c1ccccc1Br (configuration not stated) | 1.29 | inactive
Cc1cc(C(=O)NNS(=O)(=O)c2ccccc2C(F)(F)F)nn1C(C)(C)C | 1 | inactive
CC1(C)S[C@@H]2[C@H](N=CN3CCCCCC3)C(=O)N2[C@H]1C(=O)O | 0.85 | inactive
CN(C)N=Nc1ccc2nc[nH]c2c1 | 1.29 | inactive
O=C(O)C1CCN(c2ccc([N+](=O)[O-])cc2[N+](=O)[O-])CC1 | 0.9 | inactive
CCOC(=O)c1ccc(NC(=O)c2nc[nH]c2C(=O)NCc2ccccc2)cc1 | 0.92 | inactive
CC(C)(C)Oc1ccccc1Nc1nc(NCCO)nc(N2CCCC2)n1 | 0.69 | inactive
CCOC(=O)C1Nc2ccc(C(F)(F)F)cc2C2C=CCC12 (configuration not stated) | 0.82 | inactive
O=[N+]([O-])c1ccc(N/N=C/c2ccccc2)cc1 | 1.08 | inactive
O=c1c2c3c(sc2n(CCN2CCCC2)c(=O)n1Cc1ccccc1)CCCCC3 | 0.84 | inactive
Cc1ccc(NC(=O)/C(=C/c2ccc([N+](=O)[O-])cc2)NC(=O)c2ccccc2)cc1 | 0.83 | inactive
COc1ccc2[nH]c(=S)cc(C)c2c1 | 1.08 | inactive
CCOC(=O)C1CCN(c2c(Nc3cc(C)cc(C)c3)c(=O)c2=O)CC1 | 0.95 | inactive
CC(NC(=S)Nc1ccccc1)C(c1cccs1)N1CCOCC1 (configuration not stated) | 1 | inactive
Cc1nc(-c2ccc(Cl)cc2)sc1C1(C)CC(c2ccc(Br)cc2)=NO1 (configuration not stated) | 0.87 | inactive
CCOC(=O)/C=C/c1ccc(C(F)(F)F)cc1S(=O)(=O)NC(C)(C)C | 0.67 | inactive
CC(C)n1c(=S)[nH]c2cc(C(F)(F)F)ccc21 | 1.02 | inactive
COc1cccc(Nc2nnc(SCC(=O)N3CC(=O)Nc4ccccc43)s2)c1 | 1 | inactive
CCc1nnc(SCc2cccc(F)c2)nc1CC | 1.19 | inactive

Compound | fold increase | outcome
CC1(C)CC[C@]2(C(=O)O)CC[C@]3(C)C(=CCC4[C@@]5(C)CC[C@H](O)C(C)(C)C5[C@H](O)C[C@]43C)[C@@H]2C1 (some centres not stated) | 0.82 | inactive
COC(C[C@@H](O)C[C@@H](O)[C@H](C)OCc1ccccc1)OC | 1.01 | inactive
COC(=O)c1cc(=O)n(-c2c(Cl)cc(C(F)(F)F)cc2Cl)[nH]1 | 0.98 | inactive
S=c1[nH]nc(-c2cc(-c3ccccc3)n[nH]2)n1/N=C/c1c2ccccc2cc2ccccc12 | 0.83 | inactive
Cc1cc(C)nc(NC(=O)/C=C/c2ccc(Cl)cc2)n1 | 0.99 | inactive
S=C(NNC(=S)NC1CC2C=CC1C2)NC1CC2C=CC1C2 (configuration not stated) | 0.93 | inactive
CCCCN1C(N)=NC[C@@H]1CC1CCCCC1 | 0.8 | inactive
C=CCC1(C(=O)N(C)Cc2ccccc2)CCN(C(=O)OC(C)(C)C)CC1 | 0.96 | inactive
NC(=O)C1=C[C@@H](c2csc3ccccc23)C[C@@H](OCc2ccc(CO)cc2)O1 | 0.78 | inactive
COC(C[C@H](O)CC(=O)[C@@H](C)OCc1ccccc1)OC | 0.76 | inactive
CCCOc1ccc(Cl)cc1Nc1nc(NCCO)nc(N2CCCC2)n1 | 0.59 | inactive
CC1(c2nnc(-c3ccncc3)o2)CC(c2cccnc2)=NO1 (configuration not stated) | 0.69 | inactive
Cc1cc(Cl)ccc1NNC(=O)c1snnc1C | 1.06 | inactive
CCC1(CC)C(=O)C2=C3C1[C@H](C(=O)OC)C=C(C(=O)OC)C[C@H]3[C@H]1C(=O)N(Cc3ccccc3)C(=O)[C@H]1[C@H]2C (some centres not stated) | 0.96 | inactive
CCC(C)N1C(=S)SC(C)(C)C1N(O)C(=O)NC1CCCCC1 (configuration not stated) | 0.99 | inactive
NC(=O)CC(NC(=O)Cc1cccc2ccccc12)c1ccc(NCc2cc(F)ccc2F)c([N+](=O)[O-])c1 (configuration not stated) | 0.77 | inactive
CC1(C)C=Cc2c(ccc3c2OC[C@@H](c2ccc(O)cc2O)C3)O1 | 0.67 | inactive
Nc1nc(O)c(CC(=O)O)s1 | 1.21 | inactive
Clc1ccc2nc(-c3ccccc3)nc(C(Cl)Cl)c2c1 | 0.64 | inactive
CCCCN1C(N)=NC[C@@H]1Cc1ccccc1 | 0.87 | inactive
Cc1nnc(SC(C(=O)c2ccccc2)c2ccccc2)[nH]c1=O (configuration not stated) | 0.88 | inactive
CN1CCc2nc(SC(C(=O)O)c3ccccc3)c(C#N)c(-c3cccs3)c2C1 (configuration not stated) | 0.99 | inactive
